High-throughput results deposited in PubChem by several laboratories.
Compounds with a hit are over-represented: about 3.8% of the library has one in this group of screens.
ADAM10 inh – human ADAM10 inhibitors, primary screen, biochemical, QFRET, HTS; recombinant ADAM10, EDANS/DABCYL FRET peptide cleavage, 3 h; inhibition, % at 7 µM; actives 0.62% (n = 370,000); AID 720582, 2013;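 active = inhibition above a per-campaign cutoff equal to the mean of compounds falling between control-based bounds plus 3 SD, cut at about 20% in these data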;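 also: 0% = DMSO wells while the 100% control is not disclosed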
Target sequence (O14672 214-748 limits assumed): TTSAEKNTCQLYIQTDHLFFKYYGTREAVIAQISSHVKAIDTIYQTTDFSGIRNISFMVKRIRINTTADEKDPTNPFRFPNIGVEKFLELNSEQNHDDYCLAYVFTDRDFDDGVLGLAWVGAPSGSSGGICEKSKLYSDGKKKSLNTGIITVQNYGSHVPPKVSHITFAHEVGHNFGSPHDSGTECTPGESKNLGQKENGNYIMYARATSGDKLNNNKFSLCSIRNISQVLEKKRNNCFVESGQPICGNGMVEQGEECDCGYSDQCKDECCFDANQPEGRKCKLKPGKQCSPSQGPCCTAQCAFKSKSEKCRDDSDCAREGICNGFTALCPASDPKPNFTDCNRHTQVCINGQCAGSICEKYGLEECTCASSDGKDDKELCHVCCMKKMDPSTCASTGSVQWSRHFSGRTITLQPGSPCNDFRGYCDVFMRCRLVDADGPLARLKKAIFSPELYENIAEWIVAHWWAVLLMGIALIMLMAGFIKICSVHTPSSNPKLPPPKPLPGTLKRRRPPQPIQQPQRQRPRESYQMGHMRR
Ecoli rRNA inh – reduced GFP signal of wild-type E. coli, primary screen, bacterial rRNA inhibitor project, GFP/RFP fluorescence, OD600, single point. E. coli WT GFP vs humanized-ribosome RFP mutants, 24 h; hits give low values; DMSO median 0, no signal -100. GFP signal change (wild-type ribosome), % (no concentration beside the values). actives 1.6% (n = 350,000). AID 720706, 2013;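 active = significant combined selectivity score with lowered wild-type GFP, culture density cut under 30%, mutant RFP and density less affected; inactive = any of these conditions unmet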
KLK7 zymogen act – proKLK7 zymogen activators, primary screen, biochemical, fluorescence intensity; Kallikrein-7 (Homo sapiens), P49862; purified proKLK7, EDANS-DABCYL substrate fluorescence; 100% is mature enzyme control, 0% vehicle; activation, % at 7 µM; actives 0.9% (n = 370,000); AID 652039, 2013;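 active = activation above the mean of all tested compounds plus 3 SD, computed per campaign excluding outliers beyond control limits, cut at about 13% in these data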
ADAM17 inh – ADAM17 inhibitors, primary screen, biochemical, QFRET. Disintegrin and metalloproteinase domain-containing protein 17 (Homo sapiens), P78536. recombinant ADAM17, EDANS/DABCYL FRET peptide cleavage. inhibition, % at 6.95 µM. actives 0.83% (n = 370,000). AID 720648, 2013;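 active = inhibition above the mean of compounds lying between control limits plus 3 SD, set per campaign, cut at about 8.5% in these data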;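 also: 0% = DMSO-only wells as the low control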
FGF22 binding – binders of human FGF22 protein, primary screen, FGF22 synaptogenesis inhibitor project, biophysical, thermal shift, single point; Fibroblast growth factor 22 (Homo sapiens), Q9HCT0; recombinant FGF22 thermal shift, SYPRO orange fluorescence; percent of sucrose octasulfate shift, DMSO zero; activity (Tm shift, normalised), % at 9.99 µM; actives 1.5% (n = 340,000);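 active = mean Tm shift, scaled 0 neutral to 100 positive control, at about 1.3% or above, every replicate too, limit read from the data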
ADAM10 counter – ADAM10 inhibitors, counter-screen for ADAM17 exosite inhibitor project, biochemical, FRET, human ADAM10. shares compounds with ADAM17 inh. recombinant ADAM10, EDANS/DABCYL FRET peptide cleavage, 3 h. inhibition, % at 6.95 µM. actives 47% (n = 2,900). AID 743256, 2014;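 active = mean inhibition over the triplicate runs exceeds the activity threshold set in the earlier primary screen, cut at about 20% in these data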;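 also: 0% = DMSO wells and 100% = marimastat wells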
ADAM17 confirm – ADAM17 inhibitors, hit retest, confirmation, biochemical, QFRET peptide cleavage; shares compounds with ADAM17 inh; recombinant ADAM17, EDANS/DABCYL QFRET peptide cleavage; inhibition, % at 6.95 µM; actives 65% (n = 2,900); AID 743257, 2014;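 active = mean inhibition across replicates above the hit cutoff set in the primary screen, cut at about 8.5% in these data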;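 also: 0% = DMSO wells and 100% = marimastat wells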
* = called active by the depositor; . = no result given.

SMILES	ADAM10 inh	Ecoli rRNA inh	KLK7 zymogen act	ADAM17 inh	FGF22 binding	ADAM10 counter	ADAM17 confirm
O=C(Cc1ccc(NC(=O)C2CCCN(C(=O)c3ccccc3)C2)cc1)Nc1ccc(C(=O)N2CCOCC2)cc1 (centres undefined)	2	-1	0	10*	0	-2	5
CN1/C(=C/C(=O)C2CCC2)Sc2ccccc21	14	-7	1	12*	0	8	8
Cc1cc(NC(=O)COC(=O)c2cc([N+](=O)[O-])ccc2N2CCOCC2)ccc1Br	16	-18*	-1	8.7*	0	46*	19*
COc1cc(OC)cc(C(=O)NNC(=O)CNC(=O)c2cccs2)c1	6	6	-1	9.2*	0	3	4
COc1ccc(C(=O)C2(C(=O)NCc3ccccc3)CC(c3ccccc3C(F)(F)F)=NO2)cc1 (centres undefined)	12	.	1	9.1*	.	22*	15*
CC(C)Cc1ccc([C@H](C)C(=O)O)cc1	2	6	0	-5	0	.	.
CCOc1ccc(CCNC(=O)CN2C(=O)c3cccnc3Oc3ccc(Cl)cc32)cc1	3	2	0	11*	0	21*	19*
CO[C@H]1CN(C)C(=O)c2ccc(NC(=O)C3CC3)cc2OC[C@H](C)N(CC2CCCC2)C[C@@H]1C	.	-1	.	.	0	.	.
O=C(O)CNC(=S)N(Cc1ccccc1)Cc1cccs1	1	-11	0	-1	0	.	.
COc1ccc2c3c(n(C)c2c1)[C@H](CO)N(C(=O)c1ccc(F)cc1)CC31CCN(CC2CC2)CC1	.	2	.	.	.	.	.
COc1ccc(N(C)S(=O)(=O)c2cccc(C(=O)OC(C(=O)Nc3cc(C)cc(C)c3)c3ccccc3)c2)cc1 (centres undefined)	16	17	0	8.6*	0	19	13*
CCOC(=O)CSC1=C(C#N)C(c2ccccc2F)C(C(C)=O)=C(C)N1 (centres undefined)	-5	-35	3	0	.	.	.
CCc1nc2ccc(C(=O)Nc3ccc4c(c3)OCC(=O)N4)cn2c1N(CC)Cc1cccc(Br)c1	14	-13	-5	9.1*	0	16	12*
O=C(Cc1cccc(NC(=O)C2CCN(C(=O)C3CCCC3)CC2)c1)Nc1cccc(C(=O)N2CCCCC2)c1	1	-7	1	2	0	.	.
CC(C)(Oc1ccc(Cl)cc1)C(=O)OCC(=O)Nc1ncc(Cl)cc1Cl	15	.	1	9.9*	.	0	0
CCOc1cc(C2C3=C(CCCC3=O)N(CC(=O)O)C3=C2C(=O)CCC3)ccc1OC	-1	1	0	-4	0	.	.
Cc1ccc(S(=O)(=O)Nc2ccc3c(c2)C(=O)N([C@@H](C)CO)C[C@@H](C)[C@@H](CN(C)Cc2ccc(Cl)c(Cl)c2)OCCCC[C@@H](C)O3)cc1	.	0	.	.	.	.	.
Cc1[nH]c2ccccc2c1/C=C/c1cc[n+](C)cc1	3	.	1	9.4*	.	5	4
COc1ccccc1NC(=O)N1C[C@@H](O)COC[C@H]2O[C@@H](CC(=O)NCCc3ccccc3)CC[C@@H]21	.	-4	.	.	0	.	.
S=C(NCCc1ccccc1)N/N=C/c1c(Cl)cccc1Cl	10	.	0	7	.	.	.
